# Screening data deposited in PubChem by several laboratories.
# PTK2B oligo ant = antagonists of human Pyk2 oligomerization; Q14289; Q293 cells, Pyk2 FERM NanoBiT luminescence; stronger effect = lower value; z-score (the deposit names both 25 µM and 10 µM); 99,000 tested, 0.83% active; AID 1347419;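 active means Z-score of -3 or lower, scaled per plate to the spread of control and sample wells; inactive means z-score above -3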;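 further: negative z-score means lost luminescence so less FERM oligomerization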
# SDO1 yeast rescue = compounds rescuing growth of sdo1-depleted yeast, bone marrow failure model; S. cerevisiae sdo1-depleted JHY4D growth rescue, OD600 30 h; stronger effect = higher value; pdr5 snq2 efflux-pump mutant strain; z-score at 10 µM; 140,000 tested, 0.21% active;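 active means z-score above 3 at both the 24 hr and the 30 hr optical density reads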;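 further: z-score against mean and SD of all compound wells on the same plate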
# Plk1 PBD FP = blocks phosphopeptide binding to human Plk1 polo box domain | P53350 | Plk1 PBD phosphopeptide binding, fluorescence polarization | inhibition, %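 (tested at about 20 µM)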 | 97,000 tested, 0.13% active; in the data active means inhibition above about 34%, passing the limit was not always enough
# Target sequence (P53350 whole entry, looked up, the tested form may be a part): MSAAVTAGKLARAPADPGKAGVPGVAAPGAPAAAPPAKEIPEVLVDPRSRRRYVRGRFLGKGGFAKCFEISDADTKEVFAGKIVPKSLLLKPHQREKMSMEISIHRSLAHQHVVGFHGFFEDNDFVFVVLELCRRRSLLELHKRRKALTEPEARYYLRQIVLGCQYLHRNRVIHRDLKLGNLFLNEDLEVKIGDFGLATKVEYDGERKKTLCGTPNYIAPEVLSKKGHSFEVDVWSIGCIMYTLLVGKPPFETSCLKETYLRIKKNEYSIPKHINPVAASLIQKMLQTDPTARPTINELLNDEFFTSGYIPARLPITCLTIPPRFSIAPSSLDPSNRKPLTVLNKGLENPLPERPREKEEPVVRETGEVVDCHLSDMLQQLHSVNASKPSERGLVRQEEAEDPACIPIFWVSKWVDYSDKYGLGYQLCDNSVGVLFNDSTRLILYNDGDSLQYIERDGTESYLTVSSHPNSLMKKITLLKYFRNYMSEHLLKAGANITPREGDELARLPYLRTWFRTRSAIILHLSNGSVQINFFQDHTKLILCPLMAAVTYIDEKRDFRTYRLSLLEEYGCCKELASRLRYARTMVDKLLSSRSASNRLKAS
# hDAT+cocaine = human DAT dopamine uptake with cocaine, either direction; B-score at 10 µM; LLC-PK1 hDAT cells, [14C]-dopamine uptake with cocaine IC80; actives deviate in either direction; Q01959; 110,000 tested, 1.3% active;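 active means Z score or B-score, a plate-position-corrected score, falls beyond the plate's 99.7% confidence bounds, in either direction; inactive means both scores lie inside the 99.7% bounds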;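 further: scored against the spread of the other compound wells on the same plate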
# PLK1 kinase inh = PLK1 (human) kinase inhibition; P53350; recombinant PLK1 kinase, TR-FRET peptide phosphorylation; inhibition, % at 10 µM; 97,000 tested, 0.53% active; AID 619;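 active means inhibition of 50% or more in the single-concentration screen; inactive means inhibition below 50%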;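 further: 0% = DMSO max control and 100% = H-89 dihydrochloride min control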
# Cav32 inh = human Cav3.2 channel inhibition, primary screen; 100,000 tested, 4% active; B-score at 10 µM; O95180; AID 449739; Cav3.2-expressing cells, Fluo-4 calcium fluorescence FDSS; stronger effect = lower value;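 active means single-dose well whose peak fluorescence ratio is a statistical outlier from its plate by either plate-standardised score or position-corrected B-score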
# The depositor's hits bear a star; · = no result given. A selection: hits, their analogues and other compounds. The true share with any hit is near 4.7%.
SMILES,PTK2B oligo ant,SDO1 yeast rescue,Plk1 PBD FP,hDAT+cocaine,PLK1 kinase inh,Cav32 inh
COc1ccc(-n2c(=O)c3c4c(sc3n3c(=S)[nH]nc23)CCCC4)cc1,·,-0.59,·,·,·,·
Nc1c(C(=O)NCC2CCCO2)sc2nc3c(c(-c4ccco4)c12)CC/C3=C\c1ccco1 (stereo not given),·,-1.3,·,·,·,·
N#CC1=C(N)NC(SCc2ccc(Cl)cc2)=C(C#N)C12CCCCC2,-0.86,-0.96,20,1.1,5,-4.1*
Cc1cc2cc(CN(Cc3ccco3)C(=O)NCc3ccccc3)c(=O)[nH]c2cc1C,0.9,-0.33,7,1.8,-14,-7.4*
COc1ccc(C(=O)COC(=O)CN2C(=O)C3C4C=CC(C5CC45)C3C2=O)cc1 (stereo not given),·,-0.02,·,·,·,·
CCc1ccc(C(=O)C(C)OC(=O)C2COc3ccccc3O2)cc1 (stereo not given),·,0.84,·,·,·,·
CCOc1ncccc1C(=O)N(C)CC(=O)Nc1ccccc1SC,·,-0.03,·,·,·,·
Fc1cccc(Cn2cc(C(=S)N3CCCCC3)c3ccccc32)c1,-0.87,-1.2,-39,0.47,-10,-4.9*
CC(Sc1nnc(-c2cccs2)n1Cc1ccccc1)C(=O)NCc1ccc2c(c1)OCO2 (stereo not given),-0.59,-0.33,-10,0.77,3,-4.4*
Cn1c(-c2ccc3c(c2)OCO3)cnc1NCc1ccccc1,0.65,-0.92,-13,-0.0062,4,-2.7
CCCCC(=O)Nc1sc2c(c1C(=O)OCC)CCC(C=O)=C2Cl,-3*,-1.1,-19,1.3,-16,-0.021
O=[N+]([O-])c1ccc(C2Oc3ccccc3C3CC(c4ccccc4)=NN32)s1 (stereo not given),·,-1.7,·,·,·,·
CCOc1cc(-c2ccc(N)c(OCC)c2)ccc1N,0.62,-0.19,-5,-0.032,-7,-5.4*
O=C(c1ccccc1)N1CCN(C(=O)c2ccccc2Br)CC1,0.85,0.34,2,-7.7*,-8,0.67
O=C(Cn1c(=O)[nH]c2ccsc2c1=O)N1CCN(c2ccc(F)cc2)CC1,·,-0.16,-28,-0.78,-4,0.4
Cc1ccc(NC(=O)C(Cc2ccccc2)N2C(=O)C3C4CCC(C4)C3C2=O)cc1Cl (stereo not given),-0.7,-0.24,-5,-0.63,-3,-5.8*
Cc1ccc(N2C(=O)NC(C(F)(F)F)(C(F)(F)F)C3=C2CC(C)(C)CC3=O)cc1,0.63,-0.58,·,·,·,·
CCN(C(=O)COC(=O)c1c2c(nc3ccccc13)/C(=C/c1ccccc1)CC(C)C2)C1CCS(=O)(=O)C1 (stereo not given),·,0.63,·,·,·,·
CC(c1ccccc1)C1C(C#N)=C(N)OC2=C1C(=O)CC(C)(C)C2 (stereo not given),-1,0.81,-26,2.8*,1,0.41
Cc1c(CCO)c(=O)n(-c2ccccc2)n1S(=O)(=O)c1c(Cl)cc(Cl)cc1Cl,1.7,-1.6,9,0.2,-4,-5.5*
CCOC(=O)c1c(C)[nH]c(C(=O)COC(=O)CN2C(=O)C3CCCCC3C2=O)c1C (stereo not given),-0.28,0.04,-7,0.074,-10,-0.021
O=C(NCCc1ccc(Cl)cc1)C1CCN(S(=O)(=O)c2cccs2)CC1,-1.5,-0.33,13,0.66,-8,-6.7*
COc1cc2[nH]c3c(N4CCN(c5ccc(Cl)cc5)CC4)ncnc3c2cc1OC,-3.2*,-2.3,-18,-1.1,3,1.3
[O-][n+]1cccc2ncc3cscc3c21,·,-0.14,·,·,·,·
O=C(N/N=C/c1coc2ccccc2c1=O)c1cn(-c2ccccc2)nc1-c1ccc(F)cc1,·,-1.4,·,·,·,·
SMILES,PTK2B oligo ant,SDO1 yeast rescue,Plk1 PBD FP,hDAT+cocaine,PLK1 kinase inh,Cav32 inh
O=C(O)CCCCCn1c(O)c(C=C2N=c3ccccc3=N2)sc1=S,·,-0.52,·,·,·,·
Cc1nc(-c2ccc(Br)cc2)ccc1C(=O)O,0.85,-0.51,·,·,·,·
O=C(COC(=O)c1cccnc1Nc1cccc(C(F)(F)F)c1)NCCN1C(=O)CSC1=O,1,-0.87,-46,3.5*,-7,-1.4
CCCCCCCCC(=O)NC(NC(=S)N1CCOCC1)C(Cl)(Cl)Cl (stereo not given),-0.04,-0.98,2,-0.23,-14,-4.2*
CCC(=O)Nc1ccc(NC(=O)C23CC4CC(CC(C4)C2)C3)cn1,0.58,-0.61,19,0.17,-13,0.47
Cc1cc(C)n2nc(N)c(N=Nc3ccc(Cl)cc3)c2n1,·,-1.8,·,·,·,·
C/C(=N\NS(=O)(=O)c1ccccc1)c1ccc2c(c1)OCCO2,·,0.08,·,·,·,·
Cc1ccc(C(=O)N2NC(c3ccc(F)cc3)C3C(=O)N(c4ccc(C)c(C)c4)C(=O)C32)cc1 (stereo not given),·,-0.34,·,·,·,·
Cc1cccc(NC(=O)Nc2cccc(F)c2)n1,-0.15,-0.91,-12,2,-6,-0.31
Cc1nn(Cc2ccc(Cl)cc2Cl)c(C)c1NC(=O)NC12CC3CC(CC(C3)C1)C2,-0.5,-1.1,10,1.2,-3,-4.2*
O=C(NN=C1c2ccccc2-c2ccccc21)c1ccccc1Br,0.18,-1.4,32,1.2,-10,-4*
CCOC(=O)c1c(C)nc2sc(C(=O)Nc3ccc(C(C)=O)cc3)c(N)c2c1-c1ccc(OC)cc1,0.15,-0.35,5,3.6*,-17,0.036
O=C(Cn1nc(C(F)(F)F)c2c1CCC2)Nc1ccccc1C(F)(F)F,-0.3,1.1,4,0.13,-13,-2
COc1ccc(/C=N/NC(=O)COc2cc(C)cc(C)c2)cc1COC(C)=O,·,0.5,·,·,·,·
COc1ccc(-c2c(C)nn3c(N4CCC(C(=O)NCCN(C)C)CC4)cc(C)nc23)cc1OC,-0.09,0.65,·,0.018,·,3.1*
COc1ccccc1NC(=O)c1ccc(NC(=O)COC(=O)CCC2CCCC2)cc1,·,-0.03,·,·,·,·
CCn1c(SCC(=O)Nc2oc(-c3ccccc3)c(-c3ccccc3)c2C#N)nnc1-c1cc(OC)cc(OC)c1,-1.6,-0.21,-19,-0.39,-4,-2.6
COc1ccc(N=C2NC(=O)S/C2=C\c2ccc(N(C)C)cc2)cc1,-3.1*,-0.23,-426,0.0023,-7,-0.39
O=C1C2C3C=CC(C3)C2C(=O)N1/N=C/c1cc(Br)cc([N+](=O)[O-])c1O (stereo not given),-0.92,0.11,-5,-2.8*,-15,-2.5
O=S(=O)(Nc1ncnc2sc3c(c12)CCC3)c1ccc2ccccc2c1,0.68,-0.54,23,0.67,-8,-4.7*
CCO[C@H]1OC(C(=O)NCc2ccccc2)=C[C@@H](c2cn(C(C)=O)c3ccccc23)[C@@H]1CCCO,·,·,·,1.1,·,0.013
